{"source": "PubChem BioAssay (Tox21)", "note": "Active and inactive are the calls of the source. Calls come from the whole dose curve; as a rule, active = well fitted curve in the direction sought with a large enough effect in the repeat runs; inconclusive = weak or mixed curves; inactive = flat fitted curve, though single readings scatter. % is set by controls: 0 for no effect and ±100 for the full control effect."}
{"test": "qHTS assay to test for compound auto fluorescence at 590 nm (red) in HepG2 cells (AID 720674)", "conditions": "HepG2 autofluorescence, red 540/590 nm, 1 h; series mostly up to 91.3 µM", "excerpt": "U.S. Tox21 Program National Center for Advancing Translational Sciences [NCATS] NIH Chemical Genomics Center [NCGC] U.S. Environmental Protection Agency [EPA] National Institutes of Environmental Health Sciences [NIEHS] National Toxicology Program [NTP] U.S. Food and Drug Administration [FDA] Tox21 Assay Overview: Compound auto fluorescence often interferes with screening of the compound library against various biological targets and signaling pathways. Some of these compounds may have fluorophoric properties. Such properties may interfere with the assay outputs resulting in false positives and/or negatives. To decrease such complications and ensure the compound activities are relevant in terms of biological response, the Tox21 10K compound library was screened for auto fluorescence. From the fluorophores used as reporter signals in our screening assays, the auto fluorescence equivalencies of compounds against three fluorophores have been evaluated: Triamterene, Fluorescein and Rose Bengal sodium for blue, green and red fluorescence, respectively. The fluorescence intensities were measured using Excitation/Emission wavelengths at 405/460nm, 485/535nm and 540/590nm for blue, green and red labels, respectively. This assay includes the red fluorescence data.\nTox21 Assay Protocol Summary: 2,000 HepG2 cells in 5 uL of culture medium (MEM containing 10% FBS) per well were dispensed into black wall/clear bottom 1536-well plates using a Multidrop Combi Dispenser (ThermoFisher Scientific, Waltham, MA). The assay plates were incubated overnight at 37 C to allow cell attachment to the well bottom, followed by the transfer of 23 nL compound or DMSO vehicle by a pintool work station (Kalypsys , San Diego, CA). After the assay plates were incubated for 1 hr at 37 C and 5% CO2, fluorescence intensities in the assay plates were measured by an Envision (PerkinElmer, Shelton, CT) plate reader using three labels for measuring blue, green and red fluorescence at […] 460, 535 and 590 nm respectively."}
{"smiles": "CC(=O)c1sc(C)nc1C", "outcome": "inactive"}
{"smiles": "O=C1c2ccccc2C(=O)C1c1ccccc1", "fluorescence, relative to Rose Bengal": "0.709% [at 18.6 µM] (inactive)"}
{"smiles": "CCC(CC)CO", "outcome": "inactive"}
{"smiles": "CC(C)CC(C)CC(C)CC(C)COC(=O)c1ccccc1C(=O)OCC(C)CC(C)CC(C)CC(C)C", "note": "(stereo not given)", "outcome": "inactive"}
{"smiles": "CC[C@H](C)C(=O)O[C@H]1C[C@H](O)C=C2C=C[C@H](C)[C@H](CC[C@@H](O)C[C@@H](O)CC(=O)O)[C@H]21", "outcome": "inactive"}
{"smiles": "CN(C)C(=O)CNC(=O)Cc1ccccc1", "outcome": "inactive"}
{"smiles": "Nc1ccc(S(=O)(=O)Nc2ccc(Cl)nn2)cc1", "outcome": "inactive"}
{"smiles": "C=C(C)C(=O)OCCNC(C)(C)C", "outcome": "inactive"}
{"smiles": "O=C1O[C@@H]2[C@@H](O)[C@H](O)O[C@@H]2[C@H]1O", "outcome": "inactive"}
{"smiles": "O=C1c2cccc3c2[C@H](CCC3)CN1[C@@H]1CN2CCC1CC2", "outcome": "inactive"}
{"smiles": "O=C(NCCc1c[nH]c2ccccc12)c1cccnc1", "outcome": "inactive"}
{"smiles": "CCCCCCCCC1CCC(=O)O1", "note": "(stereo not given)", "outcome": "inactive"}
{"smiles": "CC(C)(C)c1n[nH]c(=S)n(N)c1=O", "outcome": "inactive"}
{"smiles": "CCCCCCCCCC(C)=O", "outcome": "inactive"}
{"smiles": "c1ccc2nccnc2c1", "outcome": "inactive"}
{"smiles": "Cc1ccccc1N=O", "outcome": "inactive"}
{"smiles": "C=COCCOCCOCCOC=C", "outcome": "inactive"}
{"smiles": "Cc1ccc(C=O)cc1C", "outcome": "inactive"}
{"smiles": "CCCCCCCCCCCCCC", "outcome": "inactive"}
{"smiles": "CC(=O)Nc1ccc(S(=O)(=O)Nc2ccc([N+](=O)[O-])cc2)cc1", "outcome": "inactive"}
{"smiles": "C[Si](C)=O", "fluorescence, relative to Rose Bengal": "-0.082% [at 9.17 µM] (inactive)"}
{"smiles": "COc1ccc2c(c1)C(=O)N(CCc1ccc(S(=O)(=O)NC(=O)NC3CCCCC3)cc1)C(=O)C2(C)C", "fluorescence, relative to Rose Bengal": "0.0268% [at 18.6 µM] (inactive)"}
{"smiles": "O=C(O)c1cc(Br)c(O)c(Br)c1", "outcome": "inactive"}
{"smiles": "CN1CCN(CC(=O)N2c3ccccc3C(=O)Nc3cccnc32)CC1", "outcome": "inactive"}
{"smiles": "O=C(OCC1(COC(=O)c2cccnc2)CCCC(COC(=O)c2cccnc2)(COC(=O)c2cccnc2)C1O)c1cccnc1", "outcome": "inactive"}
{"smiles": "Cc1cccc(C)c1OCC(C)N", "note": "(stereo not given)", "outcome": "inactive"}
{"smiles": "CN1C(C)(C)CCCC1(C)C", "outcome": "inactive"}
{"smiles": "COc1cc(N)ccc1C", "outcome": "inactive"}
{"smiles": "CCCCCCCCCCl", "outcome": "inactive"}
{"smiles": "BrCCCCCBr", "outcome": "inactive"}
{"smiles": "O=S(O)(O)=S", "fluorescence, relative to Rose Bengal": "-0.423% [at 3.72 µM] (inactive)"}
{"smiles": "N#Cc1ccc(C(=O)O)cc1", "outcome": "inactive"}
{"smiles": "OC[C@H](Cc1cccc(O)c1)[C@H](CO)Cc1cccc(O)c1", "outcome": "inactive"}
{"smiles": "COCCOC(=O)C1=C(C)NC(C)=C(C(=O)OC(C)C)C1c1cccc([N+](=O)[O-])c1", "note": "(stereo not given)", "outcome": "inactive"}
{"smiles": "N[C@@H](CCC(=O)Nc1ccc([N+](=O)[O-])cc1)C(=O)O", "outcome": "inactive"}
{"smiles": "CC(C)c1ccc2cc(C(C)C)ccc2c1", "outcome": "inactive"}
{"smiles": "CC(C)CCCC(C)(C)O", "outcome": "inactive"}
{"smiles": "O=C(OCc1ccccc1)C(=O)OCc1ccccc1", "outcome": "inactive"}
{"smiles": "CCOc1cc([N+](=O)[O-])c(OCC)cc1N1CCOCC1", "outcome": "inactive"}
{"smiles": "CCCCCCCCC(=O)Cl", "outcome": "inactive"}
